# Bioassay records: PubChem BioAssay, Sanford-Burnham Center for Chemical Genomics
# CYP2C19 inh = blockers of cytochrome P450 2C19 activity – biochemical, luminescence, ADME assay, primary screen. P33261. 21% of 96,000 active. CYP2C19 Supersomes, luciferin-H EGE luminescence, 30 min. inhibition, % at 5 µM;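 active = CYP2C19 inhibition above a set limit at 5 µM in the primary screen, cut at about 50% in these data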;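 also: plate controls were negative control wells for no effect and 2.5 mM tranylcypromine positive control for full effect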
# Target sequence (P33261 whole entry, looked up): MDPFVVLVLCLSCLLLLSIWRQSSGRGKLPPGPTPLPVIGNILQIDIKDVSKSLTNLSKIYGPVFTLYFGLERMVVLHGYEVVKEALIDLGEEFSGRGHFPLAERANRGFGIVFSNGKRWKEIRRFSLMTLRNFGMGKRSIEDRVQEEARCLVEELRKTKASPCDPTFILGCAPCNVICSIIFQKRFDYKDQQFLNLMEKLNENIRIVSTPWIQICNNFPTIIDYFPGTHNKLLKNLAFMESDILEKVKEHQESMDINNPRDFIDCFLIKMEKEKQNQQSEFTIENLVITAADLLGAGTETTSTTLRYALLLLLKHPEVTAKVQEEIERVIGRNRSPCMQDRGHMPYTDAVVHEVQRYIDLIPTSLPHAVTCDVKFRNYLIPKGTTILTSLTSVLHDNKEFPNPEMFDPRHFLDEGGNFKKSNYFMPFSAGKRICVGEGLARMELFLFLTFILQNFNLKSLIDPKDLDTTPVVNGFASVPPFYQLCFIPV
# CD11b adhes inh = inhibitors of CD11b/CD18 adhesion to fibrinogen, primary screen, K562 cells, luminescence; Integrin beta-2 (Homo sapiens) + Integrin alpha-M (Homo sapiens), P05107+P11215; ATPlite luminescence; Mn2+ added to activate the integrin; inhibition, % at 10 µM; 0.54% of 93,000 active;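 active = primary inhibition of 50% or more at 10 µM, then 40% or more on retest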
# Mac1 fbg enh = enhancers of CD11b/CD18 adhesion to fibrinogen, primary screen, K562 cells, luminescence; Integrin beta-2 (Homo sapiens) + Integrin alpha-M (Homo sapiens), P05107+P11215; ATPlite luminescence; activation, % at 10 µM; 0.07% of 93,000 active; AID 1499, 2009;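 active = 10 µM primary screen giving 50% or more activity, confirmed by 40% or more on retest at that dose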
# CYP2C9 activ = human CYP2C9 activators, primary screen, biochemical, luminescence; AID 1024, 2008; activation factor at 5 µM; 1.4% of 96,000 active; Cytochrome P450 2C9 (Homo sapiens), P11712; recombinant CYP2C9, luciferin-H conversion; stronger effect = higher value; factor 1 = untreated enzyme, 0 = blocked;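 active = activation factor of 2 or more for CYP2C9 at a 5 µM dose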;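 also: 0 = sulfaphenazole-blocked wells and 1 = vehicle-only wells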
# CYP2C19 activ = human CYP2C19 activators, primary screen, biochemical, luminescence | recombinant CYP2C19, luciferin-H EGE luminescence; stronger effect = higher value; 0 = fully inhibited enzyme, 1 = untreated enzyme | activation factor at 5 µM | Cytochrome P450 2C19 (Homo sapiens), P33261 | AID 1025, 2008 | 96,000 tested, under 10 active;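 active = activation factor of at least 2 at 5 µM in the primary screen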;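 also: 0 = wells with 2.5 mM tranylcypromine and 1 = vehicle-only wells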
# CYP2C9 inhib = blockers of cytochrome P450 2C9 activity – biochemical, luminescence, ADME assay, primary screen | CYP2C9 Supersomes, luciferin-H conversion | inhibition, % at 5 µM | 20% of 96,000 active;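 active = blocking of liver enzyme CYP2C9 beyond about 50% at 5 µM, limit read from the data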
# Active calls of the source: *; . = no result shown. Rows were chosen to be rich in hits. Some 28% of all compounds tested hit in one or more screens of this group.
SMILES,CYP2C19 inh,CD11b adhes inh,Mac1 fbg enh,CYP2C9 activ,CYP2C19 activ,CYP2C9 inhib
COc1ccccc1CNC(=O)CCS(=O)(=O)c1cccc2nonc12,91*,-25,-4,0.4,0.1,59*
CCOc1ccc(NC(=O)c2nnn(CC(=O)Nc3ccccc3OCC)c2N)cc1,13,-18,2,0.8,0.9,22
Cc1cccc(C)c1OCC(O)CN1CCC(CN2C(=O)c3cccc4cccc(c34)C2=O)CC1 (stereo not drawn),55*,40,-3,0.4,0.4,58*
COc1ccc(OCc2nnc(SCC(=O)NCc3ccco3)o2)cc1,21,-6,-2,0.3,0.8,72*
COCCN(CC(=O)NCc1ccc(OC)cc1)C(=O)CCC(=O)Nc1nccs1,6,0,-2,1,0.9,1
CCNS(=O)(=O)c1ccc(NC(=O)c2ccccc2)cc1,13,5,-3,0.8,0.9,24
Cc1ccc(C(C)C)c(OCCN)c1,9,1,-5,0.8,0.9,23
N#CC1=C(N)Oc2n[nH]c(-c3cccs3)c2C1c1cccnc1 (stereo not drawn),70*,14,2,0.3,0.3,69*
CCOC(=O)CC(=O)CSc1nc(-c2cccnc2)cc(C)c1C#N,35,.,.,0.2,0.6,81*
S=C(NCc1ccccn1)Nc1ccc(Cl)cc1Cl,66*,.,.,1,0.3,4
CCCCNC(=O)c1cn(-c2ccc(OCC)cc2)c(=O)c2cc(OC)c(OC)cc12,6,0,0,0.6,0.9,38
CC(C)NS(=O)(=O)c1ccc(OCC(N)=O)c(Cl)c1,49,1,-4,0.8,0.5,24
CCOc1ccc(C(=O)/C=C/c2cn(CN3CCN(C)CC3)c3ccccc23)cc1,62*,.,.,0.4,0.4,64*
Nc1nc(SCC(=O)N2CCCC2)[nH]c(=O)c1NC(=O)c1ccco1,-18,-23,4,0.5,1.2,46
N#CCN1CCN(CC(=O)Nc2cccc3ccccc23)CC1,-1,.,.,1,1,-5
Cc1ccc(/C=N/NC(=O)c2ccccn2)o1,.,2,0,.,.,.
COc1ccc(N(C)S(=O)(=O)c2cccc(C(=O)NC3=NCCS3)c2)cc1,44,-12,-1,0.4,0.6,64*
C=CCn1c(SCC(=O)N2CCc3ccccc3C2)nc2sc(C)cc2c1=O,63*,.,.,0,0.4,96*
Cc1ccc(C(=O)c2cc3ccccc3o2)cc1,42,.,.,0.6,0.6,36
COc1ccc(NC(=O)CN2C(=O)CC(C)(C)S(=O)(=O)c3ccccc32)cc1,26,1,-2,0.7,0.7,25
CCC(C)NS(=O)(=O)c1ccc(S(=O)(=O)N(CC(=O)Nc2ccccc2)CC2CCCO2)cc1 (stereo not drawn),41,4,-4,0.1,0.6,92*
O=C(N/N=C/c1ccc(O)cc1)c1csc2c1CCCC2,.,3,-1,.,.,.
CC(=O)Nc1ccc2c(c1)nc(CCN1CCN(C)CC1)n2C,-10,-4,-2,1.1,1.1,-12
O=C(O)c1cc(-c2ccccc2Cl)n[nH]1,-9,6,-1,1.1,1.1,-9
Cc1cccc(Oc2nc(-c3ccccc3)cc(C)c2S(C)(=O)=O)c1C,63*,7,-2,0.1,0.4,93*
SMILES,CYP2C19 inh,CD11b adhes inh,Mac1 fbg enh,CYP2C9 activ,CYP2C19 activ,CYP2C9 inhib
O=C(NC(=S)NCc1ccccc1)c1ccccc1F,29,-1,-2,0.7,0.7,26
Cc1cc(C)nc(SCc2nnc(SCC(=O)NCc3ccco3)n2-c2ccccc2)n1,44,4,-5,0.4,0.6,60*
Cc1ccc(S(=O)(=O)NCCC(=O)NC2CCCC2)cc1,13,4,-8,2.5*,0.9,-148
CCCc1cc(=O)[nH]c(SCc2cccc(C)c2)n1,21,0,-1,0.6,0.8,44
N/C(COc1ccccc1)=N\NC(=O)c1cccnc1Oc1ccccc1,37,-25,-1,1,0.6,-3
O=C(CCN1CCN(c2ccccc2F)CC1)Nc1ccccc1F,54*,.,.,0.3,0.5,66*
CC1(C)NC(=O)N(CCCOc2ccc3c(c2)CCC3)C1=O,90*,-3,11,0.9,0.1,11
COc1ccc(C(=O)NC2(C(F)(F)F)C(=O)Nc3c2c(=O)[nH]c(=O)n3CCc2ccc(OC)c(OC)c2)cc1 (stereo not drawn),8,.,.,0.9,0.9,9
O=C(COC(=O)c1ccc(Cl)s1)c1cc2ccccc2o1,70*,5,2,0.6,0.3,43
CC(C)(O)C#Cc1ccccc1C(=O)NC(CC(N)=O)C(=O)O (stereo not drawn),-4,2,0,1.1,1,-8
COc1ccc(C)cc1S(=O)(=O)N1c2ccccc2CC1C (stereo not drawn),96*,-2,1,0,0,96*
COc1ccccc1C(CC(N)=O)c1ccco1 (stereo not drawn),-14,.,.,1.4,1.1,-44
COC(=O)CN(c1cccc(F)c1)S(C)(=O)=O,0,-5,-4,0.9,1,8
O=C(c1ccc(Cl)cc1Cl)C1(n2cncn2)Oc2ccccc2C1O (stereo not drawn),99*,12,0,0.1,0,93*
O=C(NCC(c1cccnc1)N1CCN(c2ccc(F)cc2)CC1)c1ccccc1 (stereo not drawn),54*,.,.,0.8,0.5,21
COC(=O)Cn1c(SCc2ccccc2)nc2ccccc21,58*,-6,5,0.8,0.4,23
CCCc1nc2sc3c(c2c(=O)n1N)CCC3,74*,12,-5,1.1,0.3,-6
COC(=O)c1sccc1NC(=O)CSc1ccccc1NS(=O)(=O)c1ccc(F)cc1,27,32,4,0.3,0.7,74*
Cc1nn(C)cc1/C=N/NC(=O)C(C)(C)Oc1ccc(Cl)cc1,18,-4,-1,0.7,0.8,28
O=C1CC(c2ccc(S(=O)(=O)NCc3ccccc3)cc2)CN1 (stereo not drawn),-12,-7,1,1,1.1,1
O=C(CSCc1cnn(-c2ccccc2)c1-n1cccc1)N1CCN(Cc2ccccc2)CC1,89*,29,4,0,0.1,96*
COC(=O)c1ccc(N2CCOCC2)c(F)c1,36,-2,-6,0.6,0.6,42
COc1ccc(NS(=O)(=O)Cc2ccccc2Cl)cn1,64*,-2,-6,0.7,0.4,33
COc1ccc(CC(=O)Nc2ccc(/C(C)=N/NC(=O)c3cccc([N+](=O)[O-])c3)cc2)cc1,-5,0,31,1,1,2
